An excerpt weighted towards active compounds, which were near 3.5% of everything screened.
KCNK9 block: KCNK9 potassium channel inhibitors, primary screen, HEK293 cells, thallium flux; Potassium channel subfamily K member 9 (Homo sapiens), Q9NPC2; FluxOR thallium flux fluorescence; hits give low values; B-score at 10 µM; actives 1.2% (n = 310,000);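 active = ratio B-score over 3 SD below the library mean, with starting fluorescence within 5 SD of its mean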;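 also: negative B-score means less thallium flux so channel inhibition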
Target sequence (Q9NPC2 whole entry, looked up): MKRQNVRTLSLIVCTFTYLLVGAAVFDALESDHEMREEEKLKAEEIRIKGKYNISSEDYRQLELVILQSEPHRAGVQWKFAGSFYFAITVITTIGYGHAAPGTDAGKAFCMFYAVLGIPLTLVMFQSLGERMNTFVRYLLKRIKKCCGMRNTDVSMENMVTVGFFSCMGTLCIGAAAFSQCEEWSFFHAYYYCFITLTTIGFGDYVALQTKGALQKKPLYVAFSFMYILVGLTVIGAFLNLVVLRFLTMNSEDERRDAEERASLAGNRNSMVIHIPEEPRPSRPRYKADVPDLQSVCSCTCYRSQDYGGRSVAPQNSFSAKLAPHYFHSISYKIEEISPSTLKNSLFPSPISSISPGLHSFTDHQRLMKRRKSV
Kir21 inh: inhibitors of mouse Kir2.1 inward-rectifier potassium channel. Inward rectifier potassium channel 2 (Mus musculus), P35561. HEK293-Kir2.1, FluxOR thallium flux fluorescence; hits give low values. B-score at 10 µM. actives 0.85% (n = 310,000);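 active = fluorescence ratio B-score at or below minus 3 SD of library scores, with starting-brightness B-score within 2 SD, cut at about -4.2 in these data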;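 also: channel flux triggered by added potassium and thallium sulfate stimulus; B-score of peak minus minimum fluorescence over baseline after thallium stimulus; more negative B-score means stronger Kir2.1 block with less thallium influx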
ANO1 block: TMEM16A chloride channel inhibitors, primary screen, cell-based, HTS; HEK293 TMEM16A/YFP iodide influx fluorescence, ionomycin; normalized B-score (activity score, 25-100; higher = stronger inhibition) at 10 µM; actives 1.2% (n = 310,000); AID 588511, 2011;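 active = ratio plate-corrected score three or more library SD toward inhibition, starting fluorescence score within five deviations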;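 also: score derived from kinetic fluorescence span divided by baseline fluorescence per well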
KCNK3 block: human KCNK3 channel inhibitors, primary screen, CHO cells, FluxOR thallium flux, B-score | Potassium channel subfamily K member 3 (Homo sapiens), O14649 | FluxOR fluorescence; hits give low values | B-score at 10 µM | actives 0.84% (n = 340,000) | AID 602410, 2012;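 active = B-score under library mean minus 4 SD, starting fluorescence ratio at most library mean plus 5 SD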;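 also: more negative B-score means stronger inhibition of thallium flux through KCNK3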
ANO1 activ: TMEM16A chloride channel activators or potentiators, primary screen, cell-based, HTS; Anoctamin-1 (Mus musculus), Q8BHY3; HEK293 TMEM16A/YFP-H148Q/I152L, iodide quench fluorescence; hits give low values; B-score at 10 µM; actives 0.3% (n = 340,000);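 active = fluorescence-ratio B-score plate-corrected deviation score at least 3 library SD below zero, with starting fluorescence score within 5 deviations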;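 also: channel opened by trigger with iodide after compound preincubation; score built on the fluorescence ratio of max minus min over baseline; more negative score means more quench and so TMEM16A activation or potentiation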
KCNK9 inh conf: KCNK9 potassium channel inhibitors, confirmation, HEK293 cells, thallium flux, duplicate. shares compounds with KCNK9 block. FluxOR thallium flux fluorescence. inhibition, % at 10 µM. actives 43% (n = 4,900). AID 492992, 2010;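 active = thallium signal inhibited by more than 5 SD of the compound-free buffer control wells, on both duplicate plates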;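 also: 0% = assay buffer control wells without compound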
Kir2-1 spec: mouse Kir2.1 channel inhibition, confirmation, selectivity assay for KCNK9 modulator project, cell-based, HEK293, thallium flux | Kir2.1 cells, FluxOR thallium flux fluorescence | actives 4% (n = 4,900) | shares compounds with KCNK9 block | AID 492993, 2010 | inhibition, % at 10 µM;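 active = thallium signal drop more than 5 SD beyond the mean of the no-compound control wells, seen in both duplicate plates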;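 also: signal is fluorescence rise after thallium addition divided by baseline fluorescence; plate controls were assay buffer only for no effect and full block by chlorpromazine control for full effect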
KCNK9 uninduced: thallium flux in non-induced HEK293 cells, confirmation, counter-screen for KCNK9 inhibitor project, cell-based, second counter screen, non-induced KCNK9-HEK293 | shares compounds with KCNK9 block | FluxOR thallium flux | inhibition, % at 10 µM | actives 40% (n = 4,900) | AID 492997, 2010;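 active = thallium signal drop beyond 5 SD of the untreated control mean, on both duplicate plates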;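 also: plate controls were buffer only IC0 wells for no effect and SID17386958 at its maximal inhibitory level for full effect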
TMEM16A reconf: TMEM16A chloride channel inhibitors, confirmation, cell-based, re-confirmation; shares compounds with ANO1 block; HEK293 TMEM16A/YFP-H148Q, iodide quench fluorescence; ionomycin added to raise cell calcium; inhibition, % at 10 µM; actives 39% (n = 2,300);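 active = mean duplicate percent inhibition, scaled so buffer wells are 0 and the reference blocker 100, over three buffer SD above buffer mean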
HEK293 Ca mobil: calcium mobilization in TMEM16A/YFP HEK293 cells, confirmation, counter-screen for TMEM16A inhibitor project | shares compounds with ANO1 block | Fluo4 calcium mobilization | calcium response (% of ionomycin), % at 10 µM | actives 2% (n = 2,300) | AID 652231, 2013;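 active = duplicate-averaged calcium signal over 20% of the ionomycin maximum, relative to buffer baseline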;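 also: each well's signal is peak minus trough fluorescence divided by its pre-addition baseline; 0% = buffer wells and 100% = ionomycin wells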
YFP-HEK293 quench: iodide YFP quench changes in parental YFP-HEK293, counter-screen for TMEM16A inhibitor project, cell-based. 2,300 tested, under 10 active. YFP ratio F(max-min)/F0 at 10 µM. ionomycin. AID 652233, 2013. shares compounds with ANO1 block;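 active = yellow fluorescent protein signal ratio exceeding the buffer control mean by over 5 SD of those controls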;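 also: ratio is mean of duplicate wells from kinetic YFP trace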
ClC-1 rat inh: ClC-1 chloride channel inhibition, selectivity assay for TMEM16A inhibitor project, cell-based, voltage-dependent ClC-1; shares compounds with ANO1 block; CHO ClC-1-YFP, iodide influx fluorescence quench; iodide control reads 0, buffer control 100; ratio percent, % at 10 µM; 2,300 tested, under 10 active;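 active = duplicate-mean ratio percent above the mean of iodide-only control wells, which defines zero, plus 5 of their SD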;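 also: higher percent means stronger block of ClC-1 iodide influx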
KCNK3 inh conf: retest of human KCNK3 channel inhibitors, confirmation, CHO cells, FluxOR thallium flux, triplicate | actives 99% (n = 2,400) | shares compounds with KCNK3 block | ratio percent of control, % at 10 µM | FluxOR fluorescence; 0% buffer, 100% carvedilol maximal block;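 active = ratio percent of control, averaged over triplicates, above buffer control mean plus 5 SD, cut at about 64% in these data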;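 also: ratio is the fluorescence rise from min to max over baseline after thallium stimulus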
KCNK3 noninduced: thallium flux inhibition in non-induced cells, primary screen, counter-screen for KCNK3 inhibitor project, cell-based, non-induced KCNK3 line, FluxOR thallium, triplicate. shares compounds with KCNK3 block. non-induced KCNK3 parental cells; hits give low values. thallium flux ratio (lower = more inhibition) at 10 µM. actives 40% (n = 2,400);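 active = thallium flux ratio, averaged over three wells, more than 5 SD below the buffer control mean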;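 also: host cells are CHO cells without KCNK3 induction; ratio is peak minus trough fluorescence over baseline then normalized to buffer controls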
Starred values were filed as active, the others as inactive; i = inactive; · = no result shown; ! = repeats disagree.

SMILES	KCNK9 block	Kir21 inh	ANO1 block	KCNK3 block	ANO1 activ	KCNK9 inh conf	Kir2-1 spec	KCNK9 uninduced	KCNK3 inh conf	KCNK3 noninduced	others
CCOC(=O)c1c(NC(=O)CSc2nnc(C)s2)sc2c1CCCCC2	-9.4*	0.1	i	-9.8*	i	37%*	i	48%*	121*	0.16*
Cc1cccc2nc(-c3cccnc3)c(NCCC(C)C)n12	-9.1*	-0.64	i	-10*	i	37%*	i	36%*	141*	0.13*
O=C(c1ccco1)N1CCN(c2nc(C3CC3)nc3sc4c(c23)CCCC4)CC1	-19*	0.75	i	-8.7*	i	66%*	i	28%*	117*	0.13*
CC(C)(C)Nc1nc(Nc2ccc([N+](=O)[O-])cc2)nc(NC(C)(C)C)n1	-13*	-0.55	i	-11*	i	46%*	i	34%*	128*	0.13*
C1CCC(c2nn3c(-c4n[nH]c5c4CCC5)nnc3s2)CC1	i	0.07	i	i	i	·	·	·	·	·
CCCCC(C(=O)NC1CCCC1)N(Cc1ccco1)C(=O)Cn1nnc(-c2ccc(F)cc2)n1 (stereo not drawn)	-22*	0.19	i	-12*	i	54%*	i	37%*	92*	i
COCC(C)N1C(=O)Cc2c1nc(N)c1c(N)nc(N3CCN(c4ccccc4F)CC3)c(C#N)c21 (stereo not drawn)	-11*	0.67	i	i	i	62%*	i	i	115*	0.15*
Cc1ncoc1C(=O)N1CCCC(N2CCN(c3cccc(C(F)(F)F)c3)CC2)C1 (stereo not drawn)	i	-0.61	i	i	i	·	·	·	·	·
COc1ccc(Cl)cc1C(=O)N(Cc1nc(-c2cccc(C)c2)no1)C(C)C	i	-1.3	i	i	i	·	·	·	·	·
COCCn1c(SCc2ccc(OC)c(F)c2)nc2ccccc2c1=O	-16*	0.01	i	-12*	i	79%*	i	64%*	106*	i
Cc1cc(Br)ccc1NC(=O)CN(C)Cc1cccs1	-12*	-1.6	i	-9*	i	43%*	i	28%*	100*	i
COc1cccc(-c2nn(C)c3sc(C(=O)NCc4ccc5c(c4)OCO5)cc23)c1	-13*	0.54	i	-11*	i	58%*	i	24%*	99*	i
CC(C)N1C(=O)C(Cc2nc3ccccc3c(=O)n2-c2ccccc2)c2ccccc21 (stereo not drawn)	i	-0.9	i	i	i	i	i	i	·	·
COc1ccc(-c2nc(N)ncc2-c2ccccc2)c(O)c1	i	-0.11	i	i	i	·	·	·	·	·
Cc1cc(C(=O)CSc2nc3ccc(Cl)cc3[nH]2)c(C)n1Cc1ccco1	i	0.27	i	-9.7*	i	i	i	i	94*	i
CCN(C(=O)c1c(-c2ccccc2Cl)noc1C)C1CCCCC1	-9.1*	-3	i	-12*	i	50%*	i	33%*	107*	i
CC(=O)Nc1ccc(Nc2cc(C)nc3c(-c4ccccc4)cnn23)cc1	·	·	i	i	i	·	·	·	·	·
CSc1nc(Oc2ccc3ccccc3c2)c2sccc2n1	-10*	1.2	i	-9*	i	41%*	i	32%*	98*	i
CCn1c(SCC(=O)NCc2ccc(F)cc2)nc2c(c1=O)SC(C)C2 (stereo not drawn)	i	-2.9	i	i	i	·	·	·	·	·
Cc1cc(C)c2oc(=O)cc(CN3CCCCC3)c2c1	i	-0.82	i	i	i	i	i	i	·	·
CCN1CCN(C(=O)C(C)Nc2ccc(OC)cc2OC)CC1 (stereo not drawn)	i	0.13	i	i	i	·	·	·	·	·
Cc1ccc(CSCc2ccc(C(=O)NCCC(C)C)o2)cc1	i	0.18	i	i	i	i	i	i	·	·
CC(=O)N1CCN(c2ccc(NC(=O)c3ccc4c(c3)OCCO4)cc2Cl)CC1	i	2.9	i	i	i	·	·	·	·	·
CCc1ccc(-c2cc(C)no2)cc1S(=O)(=O)N1CCC(C)CC1	-9.3*	0.13	25*	-10*	i	i	i	46%*	102*	i
CN(C)c1ccc(/C=c2/sc3n(c2=O)NC2(c4ccccc4)N(C)C(=O)N(C)C2(c2ccccc2)N=3)cc1 (stereo not drawn)	i	-1.2	i	·	·	·	·	·	·	·
O=C(Nc1nc(-c2ccc(Cl)s2)cs1)c1cccs1	-9.2*	1.3	25*	-8.9*	i	i	i	32%*	97*	i	TMEM16A reconf=i;HEK293 Ca mobil=i;YFP-HEK293 quench=-0.96;ClC-1 rat inh=-18
